Test results reported in the supplement of paper PMC11732987, “Enantioselective OTUD7B fragment discovery through chemoproteomics screening and high-throughput optimisation” (Communications Chemistry, 2025).

How the values were obtained:
Assay in all cases: log2 ratio of Biotin-Ahx-Ub-VS probe labelling (fragment/DMSO); higher = less target engagement (more negative = stronger competition), active = hit call of the paper (q ≤ 0.05, log2 ratio ≤ -1)
Settings in all cases: compound concentration: 200 uM; treatment time: 3 h
USP34 = USP34 (UniProt Q70CQ2)
Chain of USP34 (Q70CQ2 whole entry, the tested form may be a part): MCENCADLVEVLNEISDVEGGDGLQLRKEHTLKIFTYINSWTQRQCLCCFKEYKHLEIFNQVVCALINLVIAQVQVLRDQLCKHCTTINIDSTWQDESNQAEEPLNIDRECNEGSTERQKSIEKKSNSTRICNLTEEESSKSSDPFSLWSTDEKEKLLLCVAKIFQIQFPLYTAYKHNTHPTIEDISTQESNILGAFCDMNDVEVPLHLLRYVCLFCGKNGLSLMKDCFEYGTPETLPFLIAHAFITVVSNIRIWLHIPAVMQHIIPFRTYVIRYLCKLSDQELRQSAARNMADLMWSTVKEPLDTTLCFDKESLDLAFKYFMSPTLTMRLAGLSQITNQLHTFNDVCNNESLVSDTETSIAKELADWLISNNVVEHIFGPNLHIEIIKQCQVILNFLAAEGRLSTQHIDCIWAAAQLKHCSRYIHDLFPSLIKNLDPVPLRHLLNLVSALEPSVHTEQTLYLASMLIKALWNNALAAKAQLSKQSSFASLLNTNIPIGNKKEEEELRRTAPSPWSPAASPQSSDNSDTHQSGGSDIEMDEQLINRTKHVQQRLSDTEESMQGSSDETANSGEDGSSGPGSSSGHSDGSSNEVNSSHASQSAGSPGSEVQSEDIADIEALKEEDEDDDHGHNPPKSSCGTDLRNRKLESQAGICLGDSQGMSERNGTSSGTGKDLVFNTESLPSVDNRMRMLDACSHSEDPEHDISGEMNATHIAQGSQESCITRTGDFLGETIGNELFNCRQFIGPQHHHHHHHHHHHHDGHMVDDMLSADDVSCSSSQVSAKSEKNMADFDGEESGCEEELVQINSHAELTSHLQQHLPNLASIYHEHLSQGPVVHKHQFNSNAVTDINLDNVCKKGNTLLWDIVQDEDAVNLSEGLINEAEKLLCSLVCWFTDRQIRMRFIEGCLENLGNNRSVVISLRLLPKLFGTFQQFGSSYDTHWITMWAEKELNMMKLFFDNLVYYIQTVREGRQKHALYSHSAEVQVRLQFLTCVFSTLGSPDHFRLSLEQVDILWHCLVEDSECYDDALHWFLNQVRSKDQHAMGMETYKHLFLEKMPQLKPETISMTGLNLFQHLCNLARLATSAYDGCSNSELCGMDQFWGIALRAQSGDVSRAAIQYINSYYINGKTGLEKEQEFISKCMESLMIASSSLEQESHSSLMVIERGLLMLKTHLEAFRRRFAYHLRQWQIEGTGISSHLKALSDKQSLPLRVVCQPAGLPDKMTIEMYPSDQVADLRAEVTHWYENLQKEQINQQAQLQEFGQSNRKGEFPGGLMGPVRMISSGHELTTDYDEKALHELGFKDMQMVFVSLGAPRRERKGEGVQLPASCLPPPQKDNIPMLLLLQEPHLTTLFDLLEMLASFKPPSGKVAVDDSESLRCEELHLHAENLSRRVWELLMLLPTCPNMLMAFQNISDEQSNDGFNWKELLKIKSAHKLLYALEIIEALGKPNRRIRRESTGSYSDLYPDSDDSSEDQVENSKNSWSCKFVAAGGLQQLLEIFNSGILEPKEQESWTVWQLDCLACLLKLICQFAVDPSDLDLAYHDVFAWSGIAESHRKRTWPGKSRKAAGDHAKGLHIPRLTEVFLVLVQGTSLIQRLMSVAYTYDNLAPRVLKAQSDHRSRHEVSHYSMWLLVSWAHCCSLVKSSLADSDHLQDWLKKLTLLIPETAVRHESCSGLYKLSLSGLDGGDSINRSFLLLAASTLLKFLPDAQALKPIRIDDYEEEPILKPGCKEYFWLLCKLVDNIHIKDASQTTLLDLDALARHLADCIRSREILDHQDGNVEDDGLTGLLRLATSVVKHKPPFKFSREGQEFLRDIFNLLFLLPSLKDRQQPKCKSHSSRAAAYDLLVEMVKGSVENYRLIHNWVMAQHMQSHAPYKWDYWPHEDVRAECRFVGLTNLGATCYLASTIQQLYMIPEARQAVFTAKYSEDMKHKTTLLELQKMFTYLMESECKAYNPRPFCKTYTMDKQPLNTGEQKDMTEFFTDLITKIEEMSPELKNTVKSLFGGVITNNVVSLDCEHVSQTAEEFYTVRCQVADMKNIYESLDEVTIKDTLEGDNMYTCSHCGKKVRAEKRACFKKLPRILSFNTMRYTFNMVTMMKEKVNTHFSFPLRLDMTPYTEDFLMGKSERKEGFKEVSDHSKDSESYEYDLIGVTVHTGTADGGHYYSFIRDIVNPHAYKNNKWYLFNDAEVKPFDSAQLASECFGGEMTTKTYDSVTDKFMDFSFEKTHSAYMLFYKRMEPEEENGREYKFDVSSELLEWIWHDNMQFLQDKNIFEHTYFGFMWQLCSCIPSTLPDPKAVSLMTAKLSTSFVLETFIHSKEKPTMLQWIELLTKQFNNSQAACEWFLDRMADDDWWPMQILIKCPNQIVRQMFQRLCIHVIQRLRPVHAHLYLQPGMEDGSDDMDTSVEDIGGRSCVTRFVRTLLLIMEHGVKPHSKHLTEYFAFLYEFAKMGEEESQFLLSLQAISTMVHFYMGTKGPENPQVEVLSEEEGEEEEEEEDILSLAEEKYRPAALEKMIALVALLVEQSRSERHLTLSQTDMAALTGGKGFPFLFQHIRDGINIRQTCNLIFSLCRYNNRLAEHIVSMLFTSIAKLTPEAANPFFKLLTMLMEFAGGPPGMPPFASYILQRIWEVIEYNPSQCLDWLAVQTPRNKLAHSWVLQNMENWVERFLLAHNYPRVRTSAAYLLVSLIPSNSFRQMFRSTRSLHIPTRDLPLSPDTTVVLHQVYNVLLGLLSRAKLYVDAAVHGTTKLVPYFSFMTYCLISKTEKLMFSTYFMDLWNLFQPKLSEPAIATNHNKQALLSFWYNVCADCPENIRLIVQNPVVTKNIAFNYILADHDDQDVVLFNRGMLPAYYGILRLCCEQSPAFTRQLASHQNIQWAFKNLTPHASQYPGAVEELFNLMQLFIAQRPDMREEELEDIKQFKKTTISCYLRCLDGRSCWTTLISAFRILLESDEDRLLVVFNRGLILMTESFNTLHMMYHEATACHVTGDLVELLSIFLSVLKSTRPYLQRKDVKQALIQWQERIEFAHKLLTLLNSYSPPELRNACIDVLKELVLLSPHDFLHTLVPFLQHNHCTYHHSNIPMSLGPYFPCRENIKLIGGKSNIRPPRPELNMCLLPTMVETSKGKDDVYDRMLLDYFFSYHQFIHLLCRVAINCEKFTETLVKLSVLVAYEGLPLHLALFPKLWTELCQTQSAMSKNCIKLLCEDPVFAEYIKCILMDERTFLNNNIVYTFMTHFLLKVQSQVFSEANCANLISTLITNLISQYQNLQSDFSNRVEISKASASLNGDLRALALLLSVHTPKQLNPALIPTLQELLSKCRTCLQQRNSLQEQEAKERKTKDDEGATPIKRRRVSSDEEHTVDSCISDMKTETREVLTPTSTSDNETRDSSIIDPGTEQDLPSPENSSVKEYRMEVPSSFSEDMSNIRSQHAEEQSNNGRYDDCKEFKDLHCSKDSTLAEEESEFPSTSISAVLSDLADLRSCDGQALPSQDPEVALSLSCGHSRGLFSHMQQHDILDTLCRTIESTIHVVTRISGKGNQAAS
Outline: (§1)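 HEK293T lysate, 495 µg per sample in Tris/CHAPS/IGEPAL buffer with protease inhibitors, was treated in triplicate with fragment at 200 µM or vehicle for 3 h and then with Biotin-Ahx-Ub-VS at 0.5 µM final for 1 h. Labelled DUBs were NeutrAvidin-enriched, digested with LysC and trypsin, and run by diaPASEF LC-MS/MS. Spectronaut label-free quantities were global-median-normalised, and values are average log2 fragment/vehicle ratios by unpaired t-test on proteins with ≥2 unique peptides.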

USP36 = target: T1, USP36 (UniProt Q9P275)
T1 sequence (whole entry): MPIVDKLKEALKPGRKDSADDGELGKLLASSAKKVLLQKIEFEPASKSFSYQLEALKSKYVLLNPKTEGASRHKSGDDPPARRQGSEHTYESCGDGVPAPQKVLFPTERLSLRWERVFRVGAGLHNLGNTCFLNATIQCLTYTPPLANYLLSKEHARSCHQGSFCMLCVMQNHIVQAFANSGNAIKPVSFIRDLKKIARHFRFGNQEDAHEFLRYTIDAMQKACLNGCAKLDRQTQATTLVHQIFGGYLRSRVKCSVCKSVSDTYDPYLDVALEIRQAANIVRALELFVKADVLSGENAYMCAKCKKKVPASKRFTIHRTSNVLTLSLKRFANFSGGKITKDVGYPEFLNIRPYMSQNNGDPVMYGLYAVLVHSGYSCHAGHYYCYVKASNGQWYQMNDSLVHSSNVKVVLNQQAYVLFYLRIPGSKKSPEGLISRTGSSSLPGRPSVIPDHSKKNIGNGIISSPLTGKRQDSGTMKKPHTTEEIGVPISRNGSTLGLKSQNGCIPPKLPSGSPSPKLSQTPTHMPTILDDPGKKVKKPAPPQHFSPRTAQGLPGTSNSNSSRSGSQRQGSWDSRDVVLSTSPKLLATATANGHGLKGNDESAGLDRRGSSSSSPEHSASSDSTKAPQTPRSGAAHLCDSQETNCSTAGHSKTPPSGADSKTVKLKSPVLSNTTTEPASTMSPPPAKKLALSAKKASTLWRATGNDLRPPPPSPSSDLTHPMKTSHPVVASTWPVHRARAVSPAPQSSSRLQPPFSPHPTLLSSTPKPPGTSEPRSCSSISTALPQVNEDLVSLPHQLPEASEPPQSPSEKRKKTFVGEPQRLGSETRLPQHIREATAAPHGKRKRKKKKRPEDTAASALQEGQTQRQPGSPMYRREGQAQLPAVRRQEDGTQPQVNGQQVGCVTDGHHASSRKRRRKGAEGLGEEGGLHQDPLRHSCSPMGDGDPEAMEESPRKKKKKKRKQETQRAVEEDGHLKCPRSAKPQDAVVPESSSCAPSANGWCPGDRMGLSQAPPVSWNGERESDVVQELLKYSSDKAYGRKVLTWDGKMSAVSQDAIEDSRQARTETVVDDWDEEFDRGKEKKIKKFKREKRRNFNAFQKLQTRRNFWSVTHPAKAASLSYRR
Outline: as §1

USP38 = target: T2, USP38 (UniProt Q8NB14)
T2 sequence (whole entry): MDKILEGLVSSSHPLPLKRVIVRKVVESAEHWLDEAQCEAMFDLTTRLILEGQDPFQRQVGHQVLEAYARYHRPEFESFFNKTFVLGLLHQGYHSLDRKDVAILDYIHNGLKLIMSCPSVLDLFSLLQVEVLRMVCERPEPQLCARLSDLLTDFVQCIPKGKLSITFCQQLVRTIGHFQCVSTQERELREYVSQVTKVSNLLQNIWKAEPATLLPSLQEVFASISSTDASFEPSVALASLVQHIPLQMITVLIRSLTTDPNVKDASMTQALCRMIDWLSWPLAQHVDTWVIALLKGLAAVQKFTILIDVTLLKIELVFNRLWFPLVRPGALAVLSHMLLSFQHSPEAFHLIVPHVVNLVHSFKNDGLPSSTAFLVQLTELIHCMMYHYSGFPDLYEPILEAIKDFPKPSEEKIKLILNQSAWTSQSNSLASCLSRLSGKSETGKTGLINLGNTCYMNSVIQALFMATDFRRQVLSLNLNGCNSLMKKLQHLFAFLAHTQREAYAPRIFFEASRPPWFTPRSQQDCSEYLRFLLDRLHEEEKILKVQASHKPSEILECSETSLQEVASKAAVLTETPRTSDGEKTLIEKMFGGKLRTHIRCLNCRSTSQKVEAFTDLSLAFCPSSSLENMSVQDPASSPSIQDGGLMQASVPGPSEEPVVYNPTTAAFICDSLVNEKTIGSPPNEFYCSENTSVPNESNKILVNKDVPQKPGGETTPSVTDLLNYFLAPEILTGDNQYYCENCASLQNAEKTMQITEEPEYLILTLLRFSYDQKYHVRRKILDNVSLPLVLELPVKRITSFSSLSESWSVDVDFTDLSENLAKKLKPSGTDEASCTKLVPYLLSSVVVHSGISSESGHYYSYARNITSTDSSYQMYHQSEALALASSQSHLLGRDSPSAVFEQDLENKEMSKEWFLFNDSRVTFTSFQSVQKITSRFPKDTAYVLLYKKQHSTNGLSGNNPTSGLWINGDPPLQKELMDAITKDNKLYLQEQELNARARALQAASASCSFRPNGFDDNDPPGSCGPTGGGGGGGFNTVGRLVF
Outline: as §1

USP39 = target: T3, USP39 (UniProt Q53GS9)
T3 sequence (whole entry): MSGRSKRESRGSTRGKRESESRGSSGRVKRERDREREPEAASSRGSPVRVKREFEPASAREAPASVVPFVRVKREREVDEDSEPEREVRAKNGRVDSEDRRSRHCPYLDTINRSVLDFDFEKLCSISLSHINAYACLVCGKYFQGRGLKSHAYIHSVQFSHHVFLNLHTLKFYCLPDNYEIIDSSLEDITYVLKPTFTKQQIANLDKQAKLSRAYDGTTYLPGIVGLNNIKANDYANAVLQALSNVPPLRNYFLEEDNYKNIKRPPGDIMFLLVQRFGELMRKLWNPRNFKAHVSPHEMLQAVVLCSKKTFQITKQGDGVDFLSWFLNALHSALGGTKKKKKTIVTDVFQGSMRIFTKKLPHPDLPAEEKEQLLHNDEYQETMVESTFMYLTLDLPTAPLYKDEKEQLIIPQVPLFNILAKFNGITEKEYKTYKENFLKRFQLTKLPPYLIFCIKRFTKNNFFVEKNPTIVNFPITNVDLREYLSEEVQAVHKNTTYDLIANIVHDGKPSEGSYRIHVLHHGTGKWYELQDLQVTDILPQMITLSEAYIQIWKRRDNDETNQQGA
Outline: as §1

USP4 = target: T4, USP4 (UniProt Q13107)
T4 sequence (whole entry): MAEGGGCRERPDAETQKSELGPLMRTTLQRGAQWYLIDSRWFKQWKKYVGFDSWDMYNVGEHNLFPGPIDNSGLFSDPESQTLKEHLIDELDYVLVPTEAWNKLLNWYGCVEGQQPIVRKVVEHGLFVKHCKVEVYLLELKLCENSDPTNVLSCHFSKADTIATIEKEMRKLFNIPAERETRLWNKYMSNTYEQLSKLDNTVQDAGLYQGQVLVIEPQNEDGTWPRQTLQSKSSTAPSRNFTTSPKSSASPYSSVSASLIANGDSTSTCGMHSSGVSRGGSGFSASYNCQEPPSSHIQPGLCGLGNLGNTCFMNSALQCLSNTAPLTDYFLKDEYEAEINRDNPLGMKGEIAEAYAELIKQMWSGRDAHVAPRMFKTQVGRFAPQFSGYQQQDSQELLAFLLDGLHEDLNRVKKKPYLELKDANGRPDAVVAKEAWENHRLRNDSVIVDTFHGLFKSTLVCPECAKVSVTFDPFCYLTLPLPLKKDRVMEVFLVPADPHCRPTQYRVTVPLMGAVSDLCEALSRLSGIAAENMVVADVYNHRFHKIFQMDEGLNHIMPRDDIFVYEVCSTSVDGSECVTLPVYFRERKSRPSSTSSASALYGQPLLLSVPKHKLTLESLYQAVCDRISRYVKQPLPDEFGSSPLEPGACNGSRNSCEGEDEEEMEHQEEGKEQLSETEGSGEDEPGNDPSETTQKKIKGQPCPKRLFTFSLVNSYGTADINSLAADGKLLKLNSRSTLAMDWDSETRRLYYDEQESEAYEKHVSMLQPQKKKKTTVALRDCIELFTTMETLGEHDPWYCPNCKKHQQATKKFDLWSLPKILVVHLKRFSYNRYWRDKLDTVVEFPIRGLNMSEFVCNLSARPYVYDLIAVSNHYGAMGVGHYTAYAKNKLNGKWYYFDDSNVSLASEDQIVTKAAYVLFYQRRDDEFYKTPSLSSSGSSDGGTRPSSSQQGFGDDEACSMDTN
Outline: as §1

Measured: log2 ratio of Biotin-Ahx-Ub-VS probe labelling

O=C(CCl)NCCc1ccc(F)cc1
inactive: USP34 -0.0755 | USP36 0.207 | USP38 0.0565 | USP39 0.108 | USP4 -0.11
